Experimental data taken from PubChem BioAssay AID372 (MTDP, 2006).
Hit rate of the full screen: of about 100,000 compounds, about 770 (0.77%) were called active. Only a selection was taken, and actives are over-represented in it overall. Unmarked numbers belong to inactive results. Cut-off read from the data, not from the text of the source: active = inhibition above about 50%; inactive = the rest.

What follows are compounds tested against Gag-Pol polyprotein (Human immunodeficiency virus type 1 group M subtype B (isolate HXB2)) (UniProt P04585) (assay: RNase H inhibition, HIV 1 Gag Pol polyprotein, FRET biochemical assay, screening (AID 372)). Conditions: HIV-1 RT RNase H, FRET RNA/DNA substrate fluorescence; at 10 µM; hits give high values.

Row | SMILES | inhibition
1 | Cc1ccccc1NC(=O)c1c(NC(=O)c2ccco2)sc2c1CCC2 | 24%
2 | COc1ccc(Br)cc1/C=C1\SC(N2CCCC2)=NC1=O | 19%
3 | CCSc1nnc(NC(=O)c2cnccn2)s1 | 57% (active)
4 | O=C(/C=C/c1cccc2ccccc12)Nc1ccc(Nc2ccccc2)cc1 | 25%
5 | Cc1cccc(/C=N/NC(=O)c2ccc(O)c(O)c2)c1 | 56% (active)
6 | CCc1ccc(C2=NN(c3ccccc3)C(c3cn(-c4ccccc4)nc3-c3cccnc3)C2)cc1 (stereo unspecified) | 20%
7 | Cc1c(Cl)cccc1-c1ccc(/C=N/N=C2\NC(=O)CS2)o1 | 55% (active)
8 | CCN(CC)C(=O)C1CN(S(=O)(=O)c2ccccc2)CCN1S(=O)(=O)c1ccccc1 (stereo unspecified) | 54% (active)
9 | COc1ccc(C(=O)NC(=S)Nc2ccc(-c3nc4ccccc4o3)cc2)cc1Br | 20%
10 | Cc1cc(Br)ccc1N1C(=O)/C(=C/c2cccs2)C(=O)NC1=S | 16%
11 | Oc1c(Br)ccc(Cl)c1C=Nc1cccc2nsnc12 | 8%
12 | O=c1[nH]c(=O)n(Cc2ccccc2)c(O)c1C=Nc1ccc(F)cc1 | 22%
13 | C/C(=N/NC(=O)C1COc2cc3ccccc3cc2O1)c1ccc([N+](=O)[O-])cc1 (stereo unspecified) | 10%
14 | O=C(N/N=C/c1ccccc1OC(=O)c1sc2ccccc2c1Cl)c1ccc([N+](=O)[O-])cc1 | 6%
15 | COc1ccc(C(=O)NC(=S)Nc2ccc(NC(=O)c3cc4ccccc4o3)c(OC)c2)cc1 | 7%
16 | CCCC1CCc2c(sc(N)c2C#N)C1 (stereo unspecified) | 39%
17 | O=C1NC(=S)N(c2ccccc2F)C(=O)/C1=C/c1ccc(N2CCCC2)o1 | 14%
18 | CC1=NN(c2ccc(S(N)(=O)=O)cc2)C(=O)/C1=C\c1ccc(-c2cc([N+](=O)[O-])ccc2Cl)o1 | 46%
19 | Cc1ccc(C(=O)NC(C(=O)NC(C)(C)C)C23CC4CC(CC(C4)C2)C3)cc1 (stereo unspecified) | 16%
20 | Cc1cccc(N2C(=O)NC(=O)/C(=C\c3ccc(Oc4ccc([N+](=O)[O-])cn4)cc3)C2=O)c1 | 13%
21 | O=C(Nc1ccc(Cl)c(-c2nc3ccccc3o2)c1)c1cccc(Br)c1 | 1%

Row | SMILES | inhibition
22 | COc1cccc(N2C(=O)/C(=C/c3ccc([N+](=O)[O-])cc3)SC2=S)c1 | 7%
23 | CCOc1cc(C(=O)Nc2ccc(NC(=O)c3cc4ccccc4o3)c(OC)c2)cc(OCC)c1OCC | 11%
24 | COC(=O)c1ccc(N2C(=O)C3C(C2=O)C2(c4ccccc4)C(=O)C3(c3ccccc3)C(c3ccc(OC)cc3)=C2c2ccc(OC)cc2)cc1 (stereo unspecified) | 57% (active)
25 | CCc1ccc(NC(=O)C(CC)c2ccccc2)cc1 (stereo unspecified) | 44%
26 | COC(=O)c1ccc(NC(=O)Cc2ccc(OC)cc2)cc1 | 1%
27 | CCOc1ccccc1N=CC1=C(O)CC(c2ccccc2)CC1=O (stereo unspecified) | 6%
28 | COc1cccc(C=C2C(=O)c3ccccc3C2=O)c1 | 0%
29 | O=C1NC(=O)/C(=C\c2ccc(-c3ccc(C(=O)O)cc3)o2)S1 | 6%
30 | CCc1cccc(C)c1NC(=O)/C(C#N)=C/c1ccccc1 | 4%
31 | CC1=C(C#N)C(=O)NC(=O)/C1=C\c1ccc(-c2ccc(Cl)c(Cl)c2)o1 | 50% (active)
32 | C/C(=N/Nc1cc(-c2ccccc2)nc(-c2ccccc2)n1)c1ccc(O)cc1 | 4%
33 | Cc1ccc(Cl)cc1NC(=O)CN(CCc1ccccc1)S(=O)(=O)c1ccccc1 | 16%
34 | COc1ccc(OCC(=O)N/N=C\c2cc(O)c(O)c(Br)c2)c(Br)c1 | 64% (active)
35 | COc1ccccc1C(=O)NC(=S)Nc1cc(-c2nc3ccccc3o2)ccc1C | 10%
36 | COc1ccc(-c2ccccc2)cc1NCc1ccc(C)s1 | 17%
37 | Brc1ccc(Nc2nc3ccccc3nc2Nc2ccc(Br)cc2)cc1 | 55% (active)
38 | COc1ccccc1/C=N\N(C)c1nc(-c2ccccc2)cc(-c2ccccc2)n1 | 17%
39 | Cc1ccc(N=Cc2c(O)n(C3CCCCC3)c(=O)n(C3CCCCC3)c2=O)cc1C | 6%
40 | CCOc1cccc(NC(=O)/C(C#N)=C\c2ccc(-c3cccc([N+](=O)[O-])c3)o2)c1 | 10%
41 | Cc1ccccc1NCC(=O)N/N=C\c1c(Br)cc(Br)c(O)c1Br | 16%
42 | O=C(Nc1ccc(Cl)cc1)Nc1ccc(-c2ccc(NC(=O)Nc3ccc(Cl)cc3)cc2)cc1 | 57% (active)

Row | SMILES | inhibition
43 | Cc1ccc(NC(=O)c2c(NC(=O)c3ccc([N+](=O)[O-])cc3)sc3c2CCCC3)cc1 | 0%
44 | Cc1cc(C)cc(-n2c(C)cc(/C=N/NC(=O)c3cccnc3)c2C)c1 | 13%
45 | O=C(Nc1ccc(Cl)cc1)c1ccc(Br)o1 | 8%
46 | COc1ccc(/C=N/NC(=O)c2ccn[nH]2)cc1COc1ccc(Cl)cc1Cl | 5%
47 | Cc1cccc(C)c1OCCOc1ccc(C=C2C(=O)NC(=S)NC2=O)cc1 | 36%
48 | CC(=O)c1cccc(N/C=C\C(=O)c2ccc(Cl)c(Cl)c2)c1 | 10%
49 | O=C(Cn1c(NCCO)nc2ccccc21)c1cccc2ccccc12 | 21%
50 | COc1ccccc1NC(=O)Nc1nnc(-c2ccccc2SCc2ccc(F)cc2)s1 | 10%
51 | CCOC(=O)C1=C(C)N=c2s/c(=C\c3ccc(-c4cc(C)c(C)c([N+](=O)[O-])c4)o3)c(=O)n2C1c1cc(OC)ccc1OC (stereo unspecified) | 13%
52 | Cc1ccc([N+](=O)[O-])cc1NC(=O)C1CC1 | 0%
53 | CCC(=O)Nc1ccc(NC(=O)COc2ccc(Cl)cc2Cl)cc1 | 27%
54 | COc1ccc(/C=C2\SC(=S)N(CCC(=O)Nc3cc(Cl)ccc3O)C2=O)cc1 | 53% (active)
55 | O=C(Nc1ccccn1)c1ccc2c(c1)C(=O)N(c1cccc3c(N4C(=O)c5ccc(C(=O)Nc6ccccn6)cc5C4=O)cccc13)C2=O | 2%
56 | Cc1cc2ncn(CC(O)COc3ccc(C(=O)O)cc3)c2cc1C (stereo unspecified) | 0%
57 | C=CCc1cccc2cc(C(=O)Nc3ccccc3)c(=O)oc12 | 12%
58 | O=[N+]([O-])c1ccc(C=Nn2c(-c3ccc(Cl)cc3Cl)n[nH]c2=S)cc1 | 51% (active)
59 | Cc1ccc(C(=O)N2CCc3ccccc32)cc1[N+](=O)[O-] | 5%
60 | O=C(Nc1c(-c2ccccc2)c2cc(Br)ccc2[nH]c1=O)c1cccc(Cl)c1 | 23%
61 | O=C(NC(=S)Nc1ccc(-c2nc3ccccc3s2)c(O)c1)c1cccs1 | 56% (active)
